In ChEMBL document CHEMBL3988442, “University of Dundee, Small-Polar-MMV Screening Library” (2021) one finds Percent Effect data, which are given here for eight compounds.

Holding throughout (design): scale not given: direction of the effect not stated beside the values
Test [1] addresses Protein translocase subunit SecA (Escherichia coli (strain K12)) (UniProt P10408). As to the kind of experiment: Assay to Identify E. coli SecA ATPase Inhibitors. Type of test: functional. Particulars: 30 µM.
The target in test [2] is T1, Ubiquitin-activating enzyme e1, putative (Leishmania donovani (strain BPK282A1)) (UniProt E9BSI1).
T1 sequence (whole entry): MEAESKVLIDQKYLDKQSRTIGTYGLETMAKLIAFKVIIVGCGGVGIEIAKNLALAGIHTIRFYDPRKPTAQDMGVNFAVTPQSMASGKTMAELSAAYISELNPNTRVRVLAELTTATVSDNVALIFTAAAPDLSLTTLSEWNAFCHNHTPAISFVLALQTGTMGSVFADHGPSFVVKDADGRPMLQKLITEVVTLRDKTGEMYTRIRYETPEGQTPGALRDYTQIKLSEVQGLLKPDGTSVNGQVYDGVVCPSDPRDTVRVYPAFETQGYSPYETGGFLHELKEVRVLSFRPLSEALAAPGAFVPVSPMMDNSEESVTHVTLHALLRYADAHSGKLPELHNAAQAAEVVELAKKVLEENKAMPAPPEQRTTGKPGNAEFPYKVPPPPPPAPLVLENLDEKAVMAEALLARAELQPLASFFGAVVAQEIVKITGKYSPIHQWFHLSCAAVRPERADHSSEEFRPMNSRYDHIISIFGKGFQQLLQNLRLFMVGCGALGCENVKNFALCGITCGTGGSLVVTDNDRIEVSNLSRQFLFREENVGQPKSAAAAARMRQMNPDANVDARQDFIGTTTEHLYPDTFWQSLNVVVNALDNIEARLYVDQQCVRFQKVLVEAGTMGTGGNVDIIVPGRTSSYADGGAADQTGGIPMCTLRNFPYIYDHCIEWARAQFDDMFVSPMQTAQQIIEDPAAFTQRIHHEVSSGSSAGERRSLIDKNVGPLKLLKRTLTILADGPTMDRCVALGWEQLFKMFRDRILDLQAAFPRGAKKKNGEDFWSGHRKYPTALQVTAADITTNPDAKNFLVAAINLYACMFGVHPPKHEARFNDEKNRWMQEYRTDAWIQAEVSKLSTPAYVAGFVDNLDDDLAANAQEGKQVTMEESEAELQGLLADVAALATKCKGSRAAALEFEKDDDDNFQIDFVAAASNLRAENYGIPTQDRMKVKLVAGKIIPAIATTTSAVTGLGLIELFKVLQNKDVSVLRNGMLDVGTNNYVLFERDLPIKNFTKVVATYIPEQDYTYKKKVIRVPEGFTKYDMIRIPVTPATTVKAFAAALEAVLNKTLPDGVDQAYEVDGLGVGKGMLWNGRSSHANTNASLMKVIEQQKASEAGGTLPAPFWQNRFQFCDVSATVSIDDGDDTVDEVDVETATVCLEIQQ
Put plainly: Leishmania donovani Ubiquitin Activating Enzyme (LdE1). Type of test: functional. Particulars: 30 µM.

In test [3] the target is AMP-activated protein kinase, AMPK (Homo sapiens) (UniProt P54646+O43741+P54619+Q9UGJ0+Q9Y478+Q13131+Q9UGI9). As to the kind of experiment: AMP-dependent Kinase enzyme assay. An in vitro enzyme assay that detects ADP turnover that is directly proportional to AMPK activity. This uses naive AMPK that is activated during the assay with MK-8722. The format is functional. The conditions noted are these: 30 µM.

In test [4] the target is Sialic acid-binding Ig-like lectin 9 (Homo sapiens) (UniProt Q9Y336). Put plainly: Hs-Siglec9 ALPHAscreen SOP 20170721. Particulars: 10 µM.
Sialic acid-binding Ig-like lectin 9 (Homo sapiens), sequence (Q9Y336 whole entry): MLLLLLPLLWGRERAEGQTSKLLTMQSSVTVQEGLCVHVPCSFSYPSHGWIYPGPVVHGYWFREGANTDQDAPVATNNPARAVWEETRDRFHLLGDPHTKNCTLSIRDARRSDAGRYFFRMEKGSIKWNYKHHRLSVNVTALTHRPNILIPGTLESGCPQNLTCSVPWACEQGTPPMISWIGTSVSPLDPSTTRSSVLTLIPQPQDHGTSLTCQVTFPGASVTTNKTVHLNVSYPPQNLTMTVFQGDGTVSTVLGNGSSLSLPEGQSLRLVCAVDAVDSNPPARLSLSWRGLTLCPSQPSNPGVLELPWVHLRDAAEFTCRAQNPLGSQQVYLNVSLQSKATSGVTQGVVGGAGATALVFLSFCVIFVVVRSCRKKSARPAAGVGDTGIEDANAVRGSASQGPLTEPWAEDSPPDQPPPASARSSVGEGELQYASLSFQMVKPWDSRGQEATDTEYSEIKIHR
The next test concerns Trypanosoma cruzi. As to the kind of experiment: Trypanosoma cruzi phosphomannomutase and mannose-1-phosphate guanylyltransferase assay. The format is functional. The conditions noted are these: 10 µM.
In test [5] the target is T2, Arginase-2, mitochondrial (Homo sapiens) (UniProt P78540).
T2 sequence (whole entry): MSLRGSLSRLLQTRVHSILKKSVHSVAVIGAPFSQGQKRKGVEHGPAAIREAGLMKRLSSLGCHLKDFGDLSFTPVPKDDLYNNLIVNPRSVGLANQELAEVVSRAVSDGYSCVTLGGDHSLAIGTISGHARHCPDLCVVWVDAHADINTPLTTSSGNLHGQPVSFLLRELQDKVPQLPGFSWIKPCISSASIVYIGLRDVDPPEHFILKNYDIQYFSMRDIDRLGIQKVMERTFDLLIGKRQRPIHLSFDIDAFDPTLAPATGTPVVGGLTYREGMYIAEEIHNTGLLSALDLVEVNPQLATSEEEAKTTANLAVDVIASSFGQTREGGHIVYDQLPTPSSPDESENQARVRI
As to the kind of experiment: in vitro enzyme assay to detect the production of urea directly proportional to the activity of Arginase II. Also: in the data most compounds retested in dose-response had high values. Type of test: functional. The conditions noted are these: 33.3 µM.

The target of test [6] is T3, Proteasome subunit beta (Trypanosoma cruzi) (UniProt O96673).
T3 sequence (whole entry): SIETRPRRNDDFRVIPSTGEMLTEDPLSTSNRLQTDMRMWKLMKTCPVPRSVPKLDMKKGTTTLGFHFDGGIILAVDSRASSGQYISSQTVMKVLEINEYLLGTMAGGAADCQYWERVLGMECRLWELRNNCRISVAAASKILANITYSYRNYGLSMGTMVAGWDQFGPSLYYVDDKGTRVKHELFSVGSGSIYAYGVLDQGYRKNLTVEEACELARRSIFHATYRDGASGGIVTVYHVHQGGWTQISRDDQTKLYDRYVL
As to the kind of experiment: Trypanosoma cruzi proteasome chymotrypsin-like activity (TcProtChymo) assay. Also: in the data most compounds retested in dose-response had high values. The format is functional. Particulars: 9.37 µM.

The next test is filed under the species Homo sapiens. Put plainly: To identify inhibition of the IFN signalling (Jak-Stat) pathway via expression of an eGFP reporter gene under the control of an IFN-stimulated response element (ISRE) containing MxA promoter. The format is functional. The conditions noted are these: 30 µM.
For test [7], the target named is T4, Tyrosyl-tRNA synthetase, putative (Trypanosoma cruzi (strain CL Brener)) (UniProt Q4DSP6).
T4 sequence (whole entry): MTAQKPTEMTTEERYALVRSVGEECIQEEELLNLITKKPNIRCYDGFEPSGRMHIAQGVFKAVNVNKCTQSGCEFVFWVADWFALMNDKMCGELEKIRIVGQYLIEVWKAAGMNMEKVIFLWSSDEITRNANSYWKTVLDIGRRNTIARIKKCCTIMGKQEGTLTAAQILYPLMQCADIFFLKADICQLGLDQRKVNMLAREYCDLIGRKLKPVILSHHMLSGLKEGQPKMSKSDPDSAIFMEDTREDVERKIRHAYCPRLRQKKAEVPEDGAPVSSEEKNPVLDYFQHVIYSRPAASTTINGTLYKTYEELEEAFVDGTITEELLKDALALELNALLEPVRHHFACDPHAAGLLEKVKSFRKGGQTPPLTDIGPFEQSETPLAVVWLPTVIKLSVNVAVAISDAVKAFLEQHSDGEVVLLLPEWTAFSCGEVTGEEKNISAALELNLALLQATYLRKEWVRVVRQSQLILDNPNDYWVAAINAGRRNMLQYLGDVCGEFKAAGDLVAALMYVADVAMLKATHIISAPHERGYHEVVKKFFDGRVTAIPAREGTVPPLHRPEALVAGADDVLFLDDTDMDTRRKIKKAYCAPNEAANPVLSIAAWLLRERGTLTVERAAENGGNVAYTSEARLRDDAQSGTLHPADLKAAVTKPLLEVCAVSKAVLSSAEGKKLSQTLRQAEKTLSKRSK
As to the kind of experiment: Trypanosoma cruzi tyrosyl tRNA synthetase (TcYRS) _High Tyrosine SOP. Also: in the data most compounds retested in dose-response had high values. The format is functional. The conditions noted are these: 30 µM.

The target in test [8] is T4, Tyrosyl-tRNA synthetase, putative (Trypanosoma cruzi (strain CL Brener)). Put plainly: Trypanosoma cruzi tyrosyl tRNA synthetase (TcYRS) SOP. The format is functional. The conditions noted are these: 30 µM.
Test [9] has as its target Chromo domain-containing protein 1 (Saccharomyces cerevisiae (strain ATCC 204508 / S288c) (Baker's yeast)) (UniProt P32657). Put plainly: ScCHD-1 Enzyme Inhibition Assay. Also: in the data most compounds retested in dose-response had high values. Type of test: functional. Particulars: 30 µM.

For some of these results: Entries with a potency or affinity are not part of this list.

Chromo domain-containing protein 1 (Saccharomyces cerevisiae (strain ATCC 204508 / S288c) (Baker's yeast)), sequence (P32657 whole entry, the tested form may be a part): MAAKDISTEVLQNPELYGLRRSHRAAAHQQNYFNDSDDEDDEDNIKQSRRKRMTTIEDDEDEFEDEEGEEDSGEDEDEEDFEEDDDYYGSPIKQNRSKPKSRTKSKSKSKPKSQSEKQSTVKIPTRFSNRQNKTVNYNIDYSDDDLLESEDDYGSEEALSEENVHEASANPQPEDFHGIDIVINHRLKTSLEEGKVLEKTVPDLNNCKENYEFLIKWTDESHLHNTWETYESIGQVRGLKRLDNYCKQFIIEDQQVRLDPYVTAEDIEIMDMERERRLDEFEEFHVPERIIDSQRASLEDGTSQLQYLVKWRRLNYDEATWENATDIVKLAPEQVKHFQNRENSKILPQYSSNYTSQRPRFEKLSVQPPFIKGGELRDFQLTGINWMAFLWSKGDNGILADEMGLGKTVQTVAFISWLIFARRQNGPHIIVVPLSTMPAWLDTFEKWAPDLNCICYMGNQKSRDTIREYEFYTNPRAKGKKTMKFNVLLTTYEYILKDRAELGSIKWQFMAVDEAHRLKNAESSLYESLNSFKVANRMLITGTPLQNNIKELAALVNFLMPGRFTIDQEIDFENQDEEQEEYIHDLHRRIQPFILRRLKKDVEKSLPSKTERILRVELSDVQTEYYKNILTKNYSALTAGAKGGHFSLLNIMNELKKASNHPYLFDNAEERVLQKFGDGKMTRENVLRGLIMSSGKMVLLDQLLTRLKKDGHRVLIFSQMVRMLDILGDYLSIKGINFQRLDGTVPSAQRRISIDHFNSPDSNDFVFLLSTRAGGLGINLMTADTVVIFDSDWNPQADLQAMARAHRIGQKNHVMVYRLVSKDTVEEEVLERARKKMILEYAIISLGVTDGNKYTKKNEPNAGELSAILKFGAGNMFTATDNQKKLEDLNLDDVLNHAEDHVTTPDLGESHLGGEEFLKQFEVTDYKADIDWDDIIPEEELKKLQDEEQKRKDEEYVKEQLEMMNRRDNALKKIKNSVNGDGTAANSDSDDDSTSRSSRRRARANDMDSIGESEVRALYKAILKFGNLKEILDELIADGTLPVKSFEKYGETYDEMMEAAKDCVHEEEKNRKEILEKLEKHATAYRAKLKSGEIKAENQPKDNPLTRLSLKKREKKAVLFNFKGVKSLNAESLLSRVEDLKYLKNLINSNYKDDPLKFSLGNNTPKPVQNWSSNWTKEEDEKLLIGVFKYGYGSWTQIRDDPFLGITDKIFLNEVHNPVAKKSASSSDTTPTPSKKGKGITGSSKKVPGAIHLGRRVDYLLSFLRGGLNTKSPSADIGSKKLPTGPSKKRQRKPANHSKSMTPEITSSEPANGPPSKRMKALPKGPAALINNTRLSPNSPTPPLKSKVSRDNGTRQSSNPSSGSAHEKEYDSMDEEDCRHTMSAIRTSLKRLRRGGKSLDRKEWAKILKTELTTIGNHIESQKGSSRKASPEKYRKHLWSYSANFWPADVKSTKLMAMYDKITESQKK
Protein translocase subunit SecA (Escherichia coli (strain K12)), sequence (P10408 whole entry): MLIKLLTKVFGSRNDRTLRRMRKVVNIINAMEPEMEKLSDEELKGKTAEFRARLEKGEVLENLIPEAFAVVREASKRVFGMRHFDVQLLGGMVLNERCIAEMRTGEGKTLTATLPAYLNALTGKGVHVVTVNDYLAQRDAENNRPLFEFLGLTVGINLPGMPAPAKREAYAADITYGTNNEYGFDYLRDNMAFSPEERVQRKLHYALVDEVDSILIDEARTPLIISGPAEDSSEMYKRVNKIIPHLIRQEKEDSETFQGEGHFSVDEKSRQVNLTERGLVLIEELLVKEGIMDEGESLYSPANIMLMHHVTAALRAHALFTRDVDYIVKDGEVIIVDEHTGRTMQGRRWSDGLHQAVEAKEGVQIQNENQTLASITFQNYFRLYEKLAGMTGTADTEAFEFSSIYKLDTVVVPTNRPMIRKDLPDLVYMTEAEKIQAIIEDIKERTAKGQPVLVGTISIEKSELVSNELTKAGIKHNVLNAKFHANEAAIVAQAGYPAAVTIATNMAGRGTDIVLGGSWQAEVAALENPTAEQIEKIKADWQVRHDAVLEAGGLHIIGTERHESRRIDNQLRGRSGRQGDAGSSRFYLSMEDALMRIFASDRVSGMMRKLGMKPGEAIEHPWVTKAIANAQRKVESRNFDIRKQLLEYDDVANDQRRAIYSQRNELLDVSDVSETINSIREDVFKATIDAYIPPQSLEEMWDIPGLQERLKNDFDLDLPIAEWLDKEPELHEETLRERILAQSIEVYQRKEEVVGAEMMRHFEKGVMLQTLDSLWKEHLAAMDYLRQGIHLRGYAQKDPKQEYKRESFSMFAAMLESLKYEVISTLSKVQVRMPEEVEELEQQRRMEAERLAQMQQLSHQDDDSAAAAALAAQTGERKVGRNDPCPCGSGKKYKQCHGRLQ

Take `CC(C)c1ncc2c(n1)CN(Cc1cccc(OCC(N)=O)c1)CC2`: the Percent Effect in [1] was -3.71%; in test [2], 10.5%; in test [3], -32.8%; in test [4], 10.8%; with Trypanosoma cruzi, 2.44%; in [5], 4.6%. Besides, the Percent Effect in test [6] is -1%; in the test listed under Homo sapiens, -8.11%; in test [7] it was 8.33%; in test [8], 0%; in test [9], 4.59%.
Regarding `COCC(=O)N1CCC(c2cccc(Cc3ccc(F)cc3)n2)CC1`, the Percent Effect in [1] was 0.623%; in test [2] it was 9.46%; in test [3], 7.38%; in [4] it was -1.91%; with Trypanosoma cruzi it was -6.13%; in test [5], 3.94%. Also, the Percent Effect was 5.15% in test [6]; 22.7% in the test filed under Homo sapiens; 2.15% in test [7]; 11.7% in test [8]; -12.4% in test [9].
Regarding `COc1ccccc1C(O)CNC(=O)NCc1cccnc1OC` (stereo not drawn), the Percent Effect in test [1] is -5.38%; in [2], 12.7%; in test [3], 3.02%; in [4], -9.15%; in the test on Trypanosoma cruzi, -7.84%; in test [5] it was -0.38%. Besides, the Percent Effect in [6] was 6.63%; in the test filed under Homo sapiens, 30.3%; in test [7] it was 1.48%; in test [8], 13.9%; in test [9], -5.07%.
Regarding `O=C1CC[C@H]2CN(Cc3ccc(Cl)s3)CC[C@H]2N1CCc1c[nH]cn1`, the Percent Effect in [1] is -2.35%; in test [2], 5.48%; in test [3], 2.32%; in test [4] it was 10.8%; with Trypanosoma cruzi, 4.37%; in [5], -1.6%. Besides, the Percent Effect in test [6] is 11.9%; in the test filed under Homo sapiens, 34.2%; in test [7], 3.12%; in test [8], 8.64%; in [9], -0.239%.
With `O=C(CN(C1=NCCCC1)c1ccccc1)c1ccccc1`, the Percent Effect in [1] is -3.17%; in test [2], -2.63%; in test [3], 3.38%; in [4], -3.96%; in the test on Trypanosoma cruzi, -3.21%; in [5] it was -7.1%. Also, the Percent Effect is 7.96% in test [6]; -2.85% in the test listed under Homo sapiens; -3.19% in test [7]; -10.4% in test [8]; -5.81% in test [9].
In the case of `Cc1cccc2nc(C(=O)N3CCC(Nc4cccnn4)CC3)cn12`, the Percent Effect in test [1] was -4.19%; in test [2] it was 5.2%; in test [3], 2.91%; in test [4], 37.9%; with Trypanosoma cruzi it was -0.0979%; in test [5], -1.47%. The Percent Effect was 8.16% in [6]; 3.1% in the test filed under Homo sapiens; 0% in test [7]; 9.41% in test [8]; -18.7% in [9].
On to `Cc1cnc(CN(C)C2CCN(CC(=O)Nc3nncs3)C2)o1` (stereo not drawn), for which the Percent Effect in [1] was -0.539%; in test [2] it was 22.8%; in test [3] it was -11%; in [4], -8.69%; in the test with Trypanosoma cruzi, -2.74%; in test [5] it was 1.14%. Besides, the Percent Effect in [6] is 5%; in the test listed under Homo sapiens it was 5.59%; in [7] it was 12.3%; in test [8] it was 21.5%; in test [9] it was -9.12%.
`Cn1ccc(C(=O)N2CCN(c3cc(C#N)ccn3)CC2)cc1=O`: the Percent Effect in [1] is -6.91%; in [2] it was 13.5%; in [3], -11.9%; in test [4] it was 26.1%; in the test on Trypanosoma cruzi, 4.06%; in test [5], -5.61%. Moreover, the Percent Effect in [6] is 7.21%; in the test listed under Homo sapiens, 6.78%; in [7], 5.42%; in test [8], 13.6%; in test [9], -17.3%.
